Measurements from PubChem BioAssay (NCATS).
Values without a mark were called inactive. Records with an inconclusive call do not appear. Calls of active or inactive are those of the source. Unless noted, the call rests on the fitted dose curve; in most records, active means well fitted curve in either direction with a large enough effect (not every such curve was filed as active); inconclusive means small, poorly fitted or top-dose-only effect, or another doubt; inactive means flat fitted curve, though single readings scatter.

Legend:
[1] = biological target: Lysosomal acid glucosylceramidase (Homo sapiens) (UniProt P04062); assay: Glucocerebrosidase-p2 (AID 348; in the data active means potency below about 10 µM; further: potency means the concentration at half of the fitted maximal effect); conditions: purified GBA, blue fluorogenic substrate, 40 min
Sequence of Lysosomal acid glucosylceramidase (Homo sapiens) (P04062 whole entry, looked up): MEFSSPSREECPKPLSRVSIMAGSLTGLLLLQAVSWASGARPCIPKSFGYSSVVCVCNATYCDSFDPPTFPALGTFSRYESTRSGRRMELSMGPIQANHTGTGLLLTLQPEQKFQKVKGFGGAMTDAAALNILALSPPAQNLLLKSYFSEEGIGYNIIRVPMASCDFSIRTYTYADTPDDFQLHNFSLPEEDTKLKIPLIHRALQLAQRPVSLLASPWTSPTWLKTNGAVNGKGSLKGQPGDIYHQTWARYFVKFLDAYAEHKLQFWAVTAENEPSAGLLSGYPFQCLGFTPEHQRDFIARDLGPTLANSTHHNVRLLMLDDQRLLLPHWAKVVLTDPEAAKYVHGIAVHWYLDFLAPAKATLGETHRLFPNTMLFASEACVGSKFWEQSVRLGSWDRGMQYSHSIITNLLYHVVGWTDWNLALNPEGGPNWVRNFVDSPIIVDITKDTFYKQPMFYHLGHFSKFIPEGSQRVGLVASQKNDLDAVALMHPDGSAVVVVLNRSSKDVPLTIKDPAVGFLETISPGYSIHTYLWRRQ
Procedure, shortened: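 Compounds titrated from 0.6 nM upwards against 0.2 nM enzyme in pH 5.9 citric acid/KH2PO4, taurocholate, tween-20; blue fluorogenic substrate 80 uM, 40 min room temperature, stopped and read Ex 365/Em 440 for AC50.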

[2] = AP1 Signaling Pathway (AID 357); conditions: ME-180 AP-1-bla reporter, EGF-induced, beta-lactamase ratio, 5 h; at 7.69 µM (top of the series) unless noted;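 further: ME-180 reporter cells stimulated with EGF at its EC50 level; on the % scale 0 is the no-effect control and ±100 the full control effect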
Procedure, shortened: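 Read-out was the 460nm/530nm emission ratio (excitation 405nm) after CCF4 loading for 2.5 hours at room temperature. Cells carried an AP-1-driven beta-lactamase reporter, were stimulated with EC50 EGF plus compound for 5 hours, and AC50 values came from titrations.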

[3] = biological target: Cytochrome P450 1A2 (Homo sapiens) (UniProt P05177); assay: p450-cyp1a2 (AID 410; calls by dose curve; further: potency means the concentration at half of the fitted maximal effect;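 on activity change, negative = inhibition: -100% = full effect of reference inhibitor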); conditions: recombinant CYP1A2, luciferin-ME demethylation, luminescence; series mostly up to 11.4 µM
Sequence of Cytochrome P450 1A2 (Homo sapiens) (P05177 whole entry, looked up): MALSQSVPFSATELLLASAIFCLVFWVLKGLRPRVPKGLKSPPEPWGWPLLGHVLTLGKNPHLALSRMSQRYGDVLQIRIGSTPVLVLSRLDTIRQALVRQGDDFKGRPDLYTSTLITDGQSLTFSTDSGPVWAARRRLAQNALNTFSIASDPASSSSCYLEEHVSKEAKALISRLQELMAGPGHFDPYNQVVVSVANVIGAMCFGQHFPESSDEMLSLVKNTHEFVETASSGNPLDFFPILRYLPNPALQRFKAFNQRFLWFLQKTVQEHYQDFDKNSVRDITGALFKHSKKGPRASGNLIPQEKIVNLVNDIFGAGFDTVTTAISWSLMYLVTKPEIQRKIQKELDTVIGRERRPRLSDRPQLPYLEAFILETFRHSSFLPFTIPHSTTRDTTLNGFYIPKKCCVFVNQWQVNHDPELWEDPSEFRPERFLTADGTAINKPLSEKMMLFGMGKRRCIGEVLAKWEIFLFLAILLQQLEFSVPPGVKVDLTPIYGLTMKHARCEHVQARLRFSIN
Procedure, shortened: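 Luminescent readout of luciferin formed from Luciferin-ME by human CYP1A2; data normalized against complete inhibition by 57 uM furafylline. Enzyme 20nM, substrate 100uM at Km, 100mM KPO4 buffer, 60 min reaction at room temperature.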

[4] = NFAT Signaling Pathway (AID 444); conditions: Jurkat NFAT-bla M1, carbachol, beta-lactamase ratio, 5 h; at 7.69 µM (top of the series) unless noted;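 further: carbachol stimulus at about its EC50 of 1 µM final; on the % scale 0 is the no-effect control and ±100 the full control effect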
Procedure, shortened: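 Jurkat cells with NFAT-driven β-lactamase reporter and co-expressed M1 receptor, stimulated with carbachol (final 1 uM, ~EC50), compound titration, 5 h at 37 °C. CCF4 loaded 1 h at RT; 460/530 nm ratio gave %activity and AC50.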

[5] = Stat Signaling Pathway (AID 446); conditions: ME-180 SIE beta-lactamase reporter, IL-6 stimulated, 5 h; at 7.69 µM (top of the series) unless noted;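 further: ME-180 cervical cancer cells given 40 pM IL-6 alongside compound; SIE-controlled beta-lactamase reporter measured as 460/530 nm FRET emission ratio; on the % scale 0 is the no-effect control and ±100 the full control effect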
Procedure, shortened: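 ME-180 cells carrying a SIE-driven beta-lactamase reporter are stimulated with 40 pM IL-6 for 5 h at 37C in the presence of compound. The 460/530 nm FRET substrate ratio is read after 2.5 h at RT. Data are normalised to 300 pM IL-6 and to 125 nM JAK inhibitor controls.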

[6] = biological target: Glucocorticoid receptor (Homo sapiens) (UniProt P04150); assay: GR-GFP Redistribution (AID 450;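 active means compounds whose dose series gives a full or clear partial fitted curve of increased nuclear translocation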; further: potency means the concentration at half of the fitted maximal effect); conditions: U2OS GR-GFP nuclear translocation, laser cytometry, 2 h
Sequence of Glucocorticoid receptor (Homo sapiens) (P04150 whole entry, looked up, the tested form may be a part): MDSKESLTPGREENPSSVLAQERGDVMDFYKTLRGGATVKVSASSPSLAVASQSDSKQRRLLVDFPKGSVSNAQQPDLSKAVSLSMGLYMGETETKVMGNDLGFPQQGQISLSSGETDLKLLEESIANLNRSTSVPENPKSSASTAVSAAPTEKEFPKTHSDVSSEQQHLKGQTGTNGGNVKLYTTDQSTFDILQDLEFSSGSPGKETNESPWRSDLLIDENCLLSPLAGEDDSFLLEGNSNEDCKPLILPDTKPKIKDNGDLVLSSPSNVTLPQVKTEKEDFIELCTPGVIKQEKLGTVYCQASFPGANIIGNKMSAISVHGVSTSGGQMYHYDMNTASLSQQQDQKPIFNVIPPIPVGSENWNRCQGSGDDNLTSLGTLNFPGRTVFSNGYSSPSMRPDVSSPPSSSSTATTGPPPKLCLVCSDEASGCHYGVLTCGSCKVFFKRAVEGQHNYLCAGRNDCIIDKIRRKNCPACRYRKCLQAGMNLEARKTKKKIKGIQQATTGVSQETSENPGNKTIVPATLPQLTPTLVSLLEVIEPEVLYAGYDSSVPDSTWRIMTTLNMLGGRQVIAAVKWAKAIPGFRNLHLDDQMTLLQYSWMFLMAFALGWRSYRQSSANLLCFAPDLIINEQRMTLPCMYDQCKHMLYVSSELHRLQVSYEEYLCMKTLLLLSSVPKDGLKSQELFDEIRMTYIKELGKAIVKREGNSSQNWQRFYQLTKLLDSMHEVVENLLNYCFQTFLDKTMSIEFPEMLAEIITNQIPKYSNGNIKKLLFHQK

[7] = biological target: Glucocorticoid receptor (Homo sapiens) (UniProt P04150); assay: GR-EFC Redistribution (AID 451; calls by dose curve; further: potency means the concentration at half of the fitted maximal effect); conditions: CHO-K1 GR-EFC translocation, beta-gal luminescence, 2 h
Procedure, shortened: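 CHO-K1 cells expressing nuclear EA and GR-ED fragments of b-gal; compounds titrated up to 46 uM final, 2 h at 37 C. GR nuclear translocation read as complemented b-gal luminescence after 1 h RT detection.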

[8] = biological target: Mitogen-activated protein kinase 10 (Mus musculus) (UniProt Q61831); assay: JNK3 AlphaScreen Assay (AID 530); conditions: JNK3 lysate, c-Jun phosphorylation; series mostly up to 11.4 µM;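 further: kinase came from lysate of stimulated human HepG2 cells; signal reports phosphorylation of biotinylated GST-cJun 1-79 at Ser73 with 10 µM ATP; on the % scale 0 is the no-effect control and ±100 the full control effect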
Procedure, shortened: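 Pre-activated (IL-1β/TNFα) JNK3 in HepG2 lysates phosphorylates biotin-GST-cJun(1-79), 10 uM ATP; anti-phospho-cJun(Ser73) AlphaScreen read at room temperature, pH 7.6 Tris buffer. Compounds pre-incubated 15 min as titrations.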

[9] = biological target: 3',5'-cyclic-AMP phosphodiesterase 4B (Homo sapiens) (UniProt Q07343); assay: qHTS Assay for Inhibitors of PDE-IV (AID 607; active means well fitted activation curve with a large enough effect in the main read-out, with a control signal flat, not every such curve was filed as active; further: % of control where 0% means no effect); conditions: HEK293 ACTOne CNG channel cells, membrane potential fluorescence; series mostly up to 22.9 µM
Sequence of 3',5'-cyclic-AMP phosphodiesterase 4B (Homo sapiens) (Q07343 whole entry, looked up): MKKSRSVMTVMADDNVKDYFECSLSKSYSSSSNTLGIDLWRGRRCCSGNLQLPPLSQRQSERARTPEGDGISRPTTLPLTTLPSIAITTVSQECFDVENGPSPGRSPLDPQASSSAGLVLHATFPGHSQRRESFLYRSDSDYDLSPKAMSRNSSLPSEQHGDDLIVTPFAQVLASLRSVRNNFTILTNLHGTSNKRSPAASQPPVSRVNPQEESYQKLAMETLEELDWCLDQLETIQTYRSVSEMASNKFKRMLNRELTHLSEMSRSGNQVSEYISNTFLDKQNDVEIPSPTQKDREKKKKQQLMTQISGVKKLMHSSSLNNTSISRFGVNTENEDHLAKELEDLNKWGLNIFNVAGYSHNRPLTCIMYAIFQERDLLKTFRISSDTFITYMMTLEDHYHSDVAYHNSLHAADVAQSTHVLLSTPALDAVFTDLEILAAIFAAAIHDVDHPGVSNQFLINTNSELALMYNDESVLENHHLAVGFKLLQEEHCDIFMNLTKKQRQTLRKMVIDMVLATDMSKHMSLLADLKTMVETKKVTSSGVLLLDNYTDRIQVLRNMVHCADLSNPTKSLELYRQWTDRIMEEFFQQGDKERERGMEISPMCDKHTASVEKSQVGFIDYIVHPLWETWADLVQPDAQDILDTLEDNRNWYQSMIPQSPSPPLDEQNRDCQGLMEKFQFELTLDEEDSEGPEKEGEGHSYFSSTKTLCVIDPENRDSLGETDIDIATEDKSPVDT
Procedure, shortened: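 HEK293 ACTOne cells with CNG channel (1000/well), endogenous PDE4; membrane potential dye, compounds up to 22.9 uM final. Fluorescence Ex 535/Em 590; RO 20-1724 (100 uM final) as reference.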

[10] = biological target: Cytochrome P450 3A4 (Homo sapiens) (UniProt P08684); assay: qHTS Assay for Activators of Cytochrome P450 3A4 (AID 885; active means well fitted curve in the direction sought with a large enough effect; an effect the other way counts as inactive or inconclusive; further: nearly all actives have a fitted effect of over 65% in size); conditions: recombinant CYP3A4, Luciferin-PPXE luminescence, 60 min; series mostly up to 11.4 µM
Sequence of Cytochrome P450 3A4 (Homo sapiens) (P08684 whole entry, looked up): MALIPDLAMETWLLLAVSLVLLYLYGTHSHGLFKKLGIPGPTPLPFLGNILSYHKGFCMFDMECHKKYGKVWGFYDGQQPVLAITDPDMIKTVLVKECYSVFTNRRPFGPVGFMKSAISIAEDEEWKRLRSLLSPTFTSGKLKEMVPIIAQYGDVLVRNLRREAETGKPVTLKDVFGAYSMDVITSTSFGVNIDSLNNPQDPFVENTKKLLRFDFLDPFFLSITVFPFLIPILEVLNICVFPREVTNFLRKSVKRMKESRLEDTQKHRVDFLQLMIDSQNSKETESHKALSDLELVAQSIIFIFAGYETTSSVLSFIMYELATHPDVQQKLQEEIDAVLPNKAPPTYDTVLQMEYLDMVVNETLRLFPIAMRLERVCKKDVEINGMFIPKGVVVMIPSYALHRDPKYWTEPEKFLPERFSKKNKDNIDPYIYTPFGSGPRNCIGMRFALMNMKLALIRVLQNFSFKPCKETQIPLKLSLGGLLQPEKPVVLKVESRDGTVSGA
Procedure, shortened: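 Human CYP3A4 (20 nM) with Luciferin-PPXE at 25 uM (its KM) in 200 mM KPO4; 10 min compound preincubation, then NADPH regeneration and 60 min reaction at RT. Luciferin read by luminescence; normalized to 57 uM ketoconazole full inhibition.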

[11] = biological target: Cytochrome P450 2C19 (Homo sapiens) (UniProt P33261); assay: qHTS Assay for Inhibitors and Substrates of Cytochrome P450 2C19 (AID 899; active means well fitted curve in the direction sought with a large enough effect; an effect the other way counts as inactive or inconclusive; further: nearly all actives have a fitted effect of over 60% in size; further: potency means the concentration at half of the fitted maximal effect); conditions: recombinant CYP2C19, luciferin-H EGE luminescence; series mostly up to 11.4 µM
Sequence of Cytochrome P450 2C19 (Homo sapiens) (P33261 whole entry, looked up): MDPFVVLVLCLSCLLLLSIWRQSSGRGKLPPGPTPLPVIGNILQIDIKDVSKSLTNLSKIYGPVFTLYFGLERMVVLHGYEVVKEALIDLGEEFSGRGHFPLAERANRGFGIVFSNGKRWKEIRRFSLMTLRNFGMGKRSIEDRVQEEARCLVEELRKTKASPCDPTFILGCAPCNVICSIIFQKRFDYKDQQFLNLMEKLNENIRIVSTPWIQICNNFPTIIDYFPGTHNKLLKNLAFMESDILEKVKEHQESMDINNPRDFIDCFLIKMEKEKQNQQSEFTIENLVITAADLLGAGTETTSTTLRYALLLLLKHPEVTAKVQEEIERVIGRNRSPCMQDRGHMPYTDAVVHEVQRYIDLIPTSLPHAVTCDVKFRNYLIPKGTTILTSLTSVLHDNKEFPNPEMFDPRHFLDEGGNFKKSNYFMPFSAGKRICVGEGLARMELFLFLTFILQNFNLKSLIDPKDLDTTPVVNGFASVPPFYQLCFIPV
Procedure, shortened: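 Luminescent read-out of luciferin formed from Luciferin-H EGE (10uM, equal to KM). Enzyme 5nM in 50mM KPO4; compound added, 10 min at 37C, then NADPH regenerating system for 60 min at 37C. Full inhibition defined by 57uM ketoconazole.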

[12] = biological target: Cytochrome P450 2D6 (Homo sapiens) (UniProt P10635); assay: qHTS Assay for Inhibitors and Substrates of Cytochrome P450 2D6 (AID 891; active means well fitted curve in the direction sought with a large enough effect; an effect the other way counts as inactive or inconclusive; further: nearly all actives have a fitted effect of over 60% in size; further: potency means the concentration at half of the fitted maximal effect); conditions: recombinant CYP2D6, luciferin-ME EGE luminescence; series mostly up to 11.4 µM
Sequence of Cytochrome P450 2D6 (Homo sapiens) (P10635 whole entry, looked up): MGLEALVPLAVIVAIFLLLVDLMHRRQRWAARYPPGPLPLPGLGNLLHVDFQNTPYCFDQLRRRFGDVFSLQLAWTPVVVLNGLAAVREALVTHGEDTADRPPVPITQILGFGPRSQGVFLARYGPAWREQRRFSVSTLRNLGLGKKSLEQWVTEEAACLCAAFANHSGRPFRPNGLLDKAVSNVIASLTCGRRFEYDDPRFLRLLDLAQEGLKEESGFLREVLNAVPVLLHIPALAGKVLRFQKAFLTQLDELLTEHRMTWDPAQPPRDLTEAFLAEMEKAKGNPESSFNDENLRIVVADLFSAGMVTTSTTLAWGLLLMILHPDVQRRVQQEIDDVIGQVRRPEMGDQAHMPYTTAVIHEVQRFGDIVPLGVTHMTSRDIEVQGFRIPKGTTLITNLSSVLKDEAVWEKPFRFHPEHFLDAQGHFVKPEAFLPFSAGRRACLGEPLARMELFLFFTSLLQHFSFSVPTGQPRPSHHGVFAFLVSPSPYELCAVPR
Procedure, shortened: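 Human CYP2D6 (5 nM) with 30 uM Luciferin-ME EGE (at Km) in 100 mM KPO4, compound preincubated 10 min, then NADPH regeneration system for 60 min at room temperature. Luciferin read by luminescence; normalized to 1.43 uM quinidine.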

[13] = qHTS Assay for Identification of Small Molecule Agonists for Hypoxia Response Element Signaling Pathway (AID 914; active means well fitted activation curve with a large enough effect in the signal ratio, with a control signal flat, not every such curve was filed as active; the % refers to the signal ratio; further: % of control where 0% means no effect); conditions: ME-180 (cervical carcinoma) HRE-bla reporter, beta-lactamase ratio, CoCl2, 17 h; activation: active compounds read high
Procedure, shortened: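 Compounds in a titration series were added to ME-180 reporter cells alongside an EC50 level of CoCl2. After 17 hours, beta-lactamase activity was read as the 460nm/530nm emission ratio of CCF4, giving AC50 values.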

Row | Compound | Potency [1] | activity change, negative = inhibition [2] | Potency [3] | activity change, negative = inhibition [4] | activity, negative = inhibition [5] | Potency [6] | Potency [7] | Potency [8] | Potency [9] | Potency [10] | activity change, negative = inhibition [3] | Potency [11] | Potency [12] | activation [13]
1 | NC1=C(O)C(=O)[C@H](c2c[nH]c3ccc(OCc4ccccc4)cc23)O1 | > 11.4 µM | -18.8% | 3.98 µM (active) | 7.15% | -6.03% | > 46 µM | > 9.22 µM | inactive | inactive | inactive |  |  |  | 
2 | CC(C)c1ccccc1S(=O)c1ccccc1C(C)(C)O (centres undefined) | > 11.4 µM | -11.8% |  | 20.3% | 2.89% | > 46 µM | > 9.22 µM | inactive | inactive | inactive | -10.7% [at 2.29 µM] |  |  | 
3 | Cn1c(=O)c2[nH]c(SCCN3CCOCC3)nc2n(C)c1=S | > 11.4 µM | 0.183% | 0.631 µM (active) | 15.6% | 1.45% | > 46 µM | > 9.22 µM | inactive | inactive | inactive |  |  |  | 
4 | C[C@H](C(=O)c1ccccc1)[C@@H](c1ccccc1)N1CCOCC1 | > 11.4 µM | -4.08% | inactive | 5.21% | 8.2% | > 46 µM | > 9.22 µM | inactive | inactive | inactive |  | 1.58 µM (active) |  | 
5 | COc1cc2nncc(SCc3ccc(Cl)c(Cl)c3)c2cc1OC | > 11.4 µM | 0.364% | 0.794 µM (active) | 1.06% | -13.6% | > 46 µM | > 9.22 µM | inactive | inactive | inactive |  | 2.51 µM (active) |  | 
6 | Br/C(=N\Nc1nn[nH]n1)c1ccncc1 | > 11.4 µM | 9.43% | inactive | 24.2% | 1.9% | > 46 µM | > 9.22 µM | inactive | inactive | inactive |  |  | inactive | 
7 | O=C(CSC1=NCCN1)Nc1ccccc1 | > 11.4 µM | 15% | 3.98 µM (active) | -6.05% | -2.98% | > 46 µM | > 9.22 µM | inactive | inactive | inactive |  |  | 1.58 µM (active) | 
8 | O=c1cnc2cnc(Oc3ccccc3)nc2n1Cc1ccc(F)cc1 | > 11.4 µM | -8.79% | 15.8 µM (active) | -4.49% | 18.8% | > 9.22 µM | > 46 µM | inactive | inactive | inactive |  | 2.51 µM (active) |  | 
9 | O=C(O)C1(C(=O)O)CCN(S(=O)(=O)c2ccccc2)CC1 | > 11.4 µM | -0.169% |  | 5.93% | 11.9% | > 46 µM | > 9.22 µM | inactive | inactive |  | 14% [at 2.29 µM] |  | inactive | 
10 | Cc1cc(C(C)(C)C)c(OCCCN2CCOCC2)c(C(C)(C)C)c1 | > 11.4 µM | 3.87% |  | -12.7% | 0.456% | > 46 µM | > 9.22 µM | inactive | inactive | inactive | -17.7% [at 2.29 µM] |  | 2 µM (active) | 1.57%
11 | CCCCN1CSC(=S)N(Cc2ccccc2)C1 | > 11.4 µM | 3.6% | 3.98 µM (active) | -0.909% | 2.92% | > 46 µM | > 9.22 µM | inactive | inactive | inactive |  | 1.26 µM (active) |  | 
12 | N/C(CC(=O)Nc1cc(C(F)(F)F)ccc1Cl)=N\O | > 11.4 µM | -3.52% | 1.58 µM (active) | 11.5% | -1.63% | > 46 µM | > 9.22 µM | inactive | inactive | inactive |  | inactive |  | 
